Most compounds without a hit are left out; they make up all but 5.7% or so of the library.
hgDAF12 agonist = activates the H. glycines DAF-12 receptor ligand-binding domain; activation, % at 6.8 µM; 370,000 tested, 1.8% active; HEK293 GAL4-hgDAF12 UAS-luciferase reporter, agonist luminescence; normalized to butyrate control;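 active = activation above a cutoff set at the mean of all screened compounds plus 3 SD, cut at about 10% in these data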;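 note: 0% = DMSO wells and 100% = sodium butyrate wells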
DAX1 inh-1 = inhibits human nuclear receptor DAX1; P51843; HEK293 Gal4-DAX1 luciferase reporter, luminescence; inhibition, % at 6.75 µM; 340,000 tested, 0.99% active; AID 504766;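 active = inhibition above the mean over all tested compounds plus 3 SD, cut at about 4.2% in these data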;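 note: 0% = DAX1-transfected cells with DMSO and 100% = empty-vector control cells with DMSO; inhibition shows as a rise in luminescence from relieved DAX1 repression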
DAX1 inh-2 = blocks DAX1 repression of SF-1 activated StAR promoter | HEK293T StAR-luciferase reporter, SF-1/DAX-1 repression relief | 370,000 tested, 1.1% active | inhibition, % at 6.8 µM;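 active = inhibition above the mean over all tested compounds plus 3 SD, cut at about 3.6% in these data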;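 note: 0% = DAX-1 cells with DMSO and 100% = cells lacking DAX-1 with DMSO; higher inhibition means more luminescence from relief of DAX-1 repression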
ssDAF-12 act = activates DAF-12 receptor from parasite S. stercoralis. HEK293 ssDAF-12/GRIP1 lit1-tk-luc reporter, luminescence; % of 3 µM dafachronic acid response. activation, % at 6.8 µM. 370,000 tested, 1% active;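 active = activation above the mean over all tested compounds plus 3 SD, cut at about 0.9% in these data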;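 note: 0% = DMSO-only wells and 100% = 3 µM delta7-dafachronic acid wells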
hcDAF12 agonist = activates DAF-12 receptor from parasite H. contortus; AID 652067; HEK293 hcDAF-12 lit1-tk-luc reporter, luminescence; 0% DMSO, 100% Δ7-dafachronic acid; activation, % at 6.8 µM; 370,000 tested, 1.4% active;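 active = activation above the mean of all tested compounds plus 3 SD, cut at about 5.5% in these data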;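 note: 100% = response to 3 µM Δ7-dafachronic acid high control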
AHR act = human AHR activation. P35869. activation, % at 5 µM. AHR-responsive luciferase reporter cells, luminescence. AID 2796. 320,000 tested, 2.5% active; in the data active = activation above about 47%;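 note: 0% = vehicle wells and 100% = reference agonist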
Target sequence (P35869 whole entry, looked up): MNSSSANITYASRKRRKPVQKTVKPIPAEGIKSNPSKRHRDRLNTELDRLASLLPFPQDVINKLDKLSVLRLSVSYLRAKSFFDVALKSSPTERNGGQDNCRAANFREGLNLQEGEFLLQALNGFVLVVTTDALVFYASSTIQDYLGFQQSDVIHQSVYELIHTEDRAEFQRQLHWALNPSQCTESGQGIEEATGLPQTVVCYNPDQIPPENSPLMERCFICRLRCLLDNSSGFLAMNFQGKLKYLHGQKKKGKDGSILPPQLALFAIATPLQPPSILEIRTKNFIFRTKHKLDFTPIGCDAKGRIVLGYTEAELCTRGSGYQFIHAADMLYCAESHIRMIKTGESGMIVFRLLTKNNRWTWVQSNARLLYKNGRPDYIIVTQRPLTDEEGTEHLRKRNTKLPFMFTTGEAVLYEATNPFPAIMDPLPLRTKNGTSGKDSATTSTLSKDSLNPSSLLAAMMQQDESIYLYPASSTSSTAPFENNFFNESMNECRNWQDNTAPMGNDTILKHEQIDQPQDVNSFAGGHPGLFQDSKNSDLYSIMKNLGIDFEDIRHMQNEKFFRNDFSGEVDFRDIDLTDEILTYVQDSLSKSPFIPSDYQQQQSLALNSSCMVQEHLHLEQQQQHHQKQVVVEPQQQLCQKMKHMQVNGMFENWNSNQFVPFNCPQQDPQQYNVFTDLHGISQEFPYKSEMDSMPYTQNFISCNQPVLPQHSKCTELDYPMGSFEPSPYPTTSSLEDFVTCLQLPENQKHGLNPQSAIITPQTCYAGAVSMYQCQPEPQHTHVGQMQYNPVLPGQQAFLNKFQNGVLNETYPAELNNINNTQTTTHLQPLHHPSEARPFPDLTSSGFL
* marks the source's active call; other numbers are inactive results; . = no result shown.

SMILES	hgDAF12 agonist	DAX1 inh-1	DAX1 inh-2	ssDAF-12 act	hcDAF12 agonist	AHR act
Cc1cccc(NC(=O)c2ccccc2Br)n1	6.4	2.1	2.7	-0.8	0.9	62.0*
Cn1cncc1C#Cc1c(-c2ccc(S(C)(=O)=O)cc2)sc2ccccc12	0.7	-2.2	-1.9	-0.8	-1.7	23.1
Cc1csc(NC(=O)c2cccnc2)n1	2.5	0.7	0.6	-1.0	1.6	-1.6
O=C(CSc1nc2ccsc2c(=O)n1NC(=O)c1ccccc1)Nc1nccs1	11.3*	1.2	1.2	-0.1	1.1	-1.1
COc1ccc(NC(=O)CCSc2ccc(F)cc2)cc1	9.7	4.2*	3.1	-0.3	2.6	9.3
CN1C2=NCCN2C(=O)c2ccccc21	1.9	-0.1	0.5	0.0	2.7	52.0*
O=C(c1ccc2ccccc2n1)N1CCN(S(=O)(=O)c2ccccc2)CC1	2.0	0.8	0.3	-0.3	0.1	12.4
COC(=O)C(C)N1C(=O)S/C(=C/c2cc(C)n(C(C)C)c2C)C1=O (centres undefined)	11.5*	-0.3	1.9	-0.7	1.8	3.4
N/C(=N\OC(=O)c1ccccc1[N+](=O)[O-])c1ccccn1	10.5*	-0.5	0.7	0.6	3.4	0.6
Cc1cc(C(=O)CCC(=O)N2CCN(S(=O)(=O)c3ccccc3)CC2)c(C)s1	-0.7	-0.7	-1.1	-1.6	-2.1	0.3
Cc1nc(CNS(=O)(=O)c2ccc3c(c2)CCCC3)cs1	-3.3	-2.0	-1.6	-1.6	5.9*	-2.7
CCN(CC)S(=O)(=O)c1ccc(-c2nnc(SCC(=O)N3c4ccccc4CC3C)n2CC)cc1 (centres undefined)	2.3	-0.2	0.3	-1.6	-0.5	3.1
COCCNC(=O)COC(=O)CSCc1nc2ccccc2s1	1.5	-0.7	0.5	0.1	5.8*	11.4
Cc1cc(/C=C2\C(=N)N3N=CSC3=NC2=O)c(C)n1Cc1ccccc1	6.7	5.4*	2.2	0.4	3.3	9.0
CSc1ccc(Cc2ccc(Cl)cc2Cl)nn1	3.5	4.3*	0.5	-0.6	0.4	6.0
O=[N+]([O-])c1ccc(Oc2cccnc2)c([N+](=O)[O-])c1	2.1	-0.1	0.5	-0.6	-1.7	.
Cc1ccc(-c2nnnn2CS(=O)(=O)c2ccccc2)cc1	2.3	0.2	0.1	-0.9	0.2	7.8
COCCOC(=O)N/C=C\c1nc2ccccc2c(=O)[nH]1	3.8	-0.1	0.1	-1.0	0.2	55.0*
COc1ccc(OCc2nn3c(-c4ccccn4)nnc3s2)cc1	0.3	-0.1	-1.5	-1.4	-2.0	3.3
Nc1nc2c(C(=O)N3CCOCC3)nnn2c2ccccc12	4.8	6.2*	0.7	0.1	1.6	14.8
COc1ccc(-c2nnc(SCC(=O)N3CCOCC3)o2)cc1OC	2.4	3.0	0.4	-0.8	1.2	3.2
C(=N\C(/N=C/c1ccco1)c1ccco1)/c1ccco1	0.8	-1.7	-0.1	-0.7	-1.0	10.9
O=C(/C=C/c1cccs1)NNC(=O)c1ccccc1	6.7	0.2	1.5	-0.1	6.0*	12.6
Fc1ccc(-c2ncc3ccccn23)cc1	4.6	0.1	0.2	-1.1	1.7	8.6
CCCCOc1ncnc2c1[nH]c1ccccc12	-3.2	-4.2	-2.2	-2.1	0.5	50.0*
SMILES	hgDAF12 agonist	DAX1 inh-1	DAX1 inh-2	ssDAF-12 act	hcDAF12 agonist	AHR act
CCC1(c2ccc(Cl)cc2)NC(=S)N(c2ccc(C)cc2)N1 (centres undefined)	11.1*	-0.3	1.0	0.5	6.2*	16.8
O=C1c2ccccc2-c2cccc(C(=O)N3CCCCC3)c21	-2.6	0.0	-0.2	-1.4	-1.6	-2.9
Cn1cc([C@]2(O)C(=O)Nc3cccc(Cl)c32)c2ccccc21	0.9	.	-0.9	-0.7	1.0	.
COc1ccccc1NC(=O)N1CCCC(c2nc3c(nnn3Cc3ccc(C)cc3)c(=O)[nH]2)C1 (centres undefined)	.	1.9	.	.	.	1.6
O=C(Nc1ccc2c(c1)OCO2)c1cnccn1	7.2	2.9	1.8	-0.9	0.8	65.6*
Cc1ccc(S(=O)(=O)N2CCN(CC(=O)N/N=C/c3ccccc3OCC(=O)O)CC2)cc1	2.3	.	0.2	-1.3	-1.5	-0.6
Cc1cc(C)n2nc(SCC(=O)Nc3ccc(F)cc3)nc2n1	0.4	0.6	-0.1	-1.0	-1.2	-3.8
CCSc1nnc(NC(=O)C2CCCN(S(=O)(=O)c3cnc[nH]3)C2)s1 (centres undefined)	-1.5	13.3*	0.9	-1.1	-1.0	3.0
COc1ccc(-c2nnc(SCC(=O)Nc3ccccc3OC)o2)cc1	7.1	2.1	4.3*	-0.5	1.5	-3.8
COc1ccc(S(=O)(=O)N(C)C[C@H]2Oc3ccc(NC(=O)Nc4ccc(C(F)(F)F)cc4)cc3C(=O)N([C@H](C)CO)C[C@@H]2C)cc1	-1.1	0.2	0.0	-1.3	-0.3	1.6
Nc1ccc2nc(-c3ccccc3)[nH]c2c1	8.9	0.7	2.1	1.7*	3.8	67.0*
O=C(OCC(F)(F)F)c1cccc(COc2ccc3ccccc3c2)c1	14.6*	-4.7	5.6*	0.4	6.1*	-17.2
O=C(Nc1cccnc1Cl)c1ccc(Cl)cc1	12.4*	2.3	0.7	-0.4	1.3	7.1
CC(=O)NC(Cc1ccccc1)C(=O)OCC(=O)c1ccc(Br)cc1 (centres undefined)	1.5	0.4	-0.3	-1.5	0.3	-3.5
OC(c1ccco1)c1nc(-c2cccs2)cs1 (centres undefined)	5.0	.	1.2	1.4*	5.8*	.
O=C(NCc1cccc(Cl)c1)c1ccc(-c2cccnc2)c2ccoc12	-2.3	.	-0.3	-1.5	-2.4	.
O=C(c1cc2ccccc2o1)N1CCN(Cc2nc3ccccc3s2)CC1	4.8	0.6	0.4	0.7	6.2*	.
COc1ccc(CCn2c(C)cc(C(=O)COC(=O)c3ccc(O)cc3O)c2C)cc1	-1.1	-0.1	-4.5	-1.4	-1.8	.
CCC(=O)NNc1nc2c(C)cc(C)cc2s1	-0.7	2.2	0.8	-1.7	-0.9	62.2*
Fc1ccccc1/C=N/Nc1nn[nH]n1	-1.5	1.6	-0.3	-0.4	-1.1	2.4
Cc1ccc(-c2nc3ncccc3n2O)cc1	1.7	2.2	0.0	-0.7	0.2	16.1

Compound activity deposited in PubChem BioAssay by The Scripps Research Institute Molecular Screening Center.
